One molecule from PubChem BioAssay AID1036 (National Center for Advancing Translational Sciences (NCATS), 2008) can be followed below.

The assay in a line: NSCLC 1 Cell Viability Secondary Assay for qHTS Assay for Epigenetic Modulator. As to conditions: NSCLC 1 cells viability, MTS absorbance, 4 days. From the text:
NIH Molecular Libraries Screening Centers Network [MLSCN] NIH Chemical Genomics Center [NCGC] MLSCN Grant: 1 X01 MH079860-01 Assay Provider: Elisabeth D. Martinez, University of Texas SW Medical Center NCGC Assay Overview: This secondary assay characterizes selected actives identified in the qHTS of the Locus Derepression (LDR) assay (PubChem AID 597). The LDR assay detects the derepression of a GFP reporter that is stably integrated in a region of the genome of murine c127i mammary cells that is presumably silenced. Compounds that cause derepression of the locus to express GFP are identified by enumerating GFP positive cells using a laser-scanning microplate cytometer. […] NSCLC 1 cell viability was measured using Cell Titer 96 AQueous One (Promega), an assay which detects the ability of metabolically active cells to reduce a tetrazolium salt substrate (MTS), into a soluble formazan product that can be measured by colorimetry.
NCGC Assay Protocol Summary NSCLC 1 cells were plated in 96-well flat bottom tissue culture dishes (Corning) and grown overnight at 37 C and 5% CO2, then treated with compounds, incubated 4 days, and assayed for viability using the Cell Titer 96 AQueous One kit (Promega) according to the manufacturer's protocol. Absorbance at 490 nm and 650 nm (reference) was measured by a Spectra Max (Molecular Devices). […]

Records with an inconclusive call do not appear. Active and inactive are the calls of the source. The call rests on the fitted dose curve.

Regarding `CN1CSC(=S)N(C)C1`, the result was inactive.
